# Data published in PubChem BioAssay AID1159580 (chemical genetic matrix, 2015).
# Several values for one entry are separate records, joined by “and”; a condition that tells them apart may be missing. Identical values can stand only once. In all, about 5,500 compounds went through this assay and about 2,000 (36%) were called active. About 18% were inconclusive and are not listed. Cut-off read from the data, not from the text of the source: active = normalized growth mostly below about 0.91 (no sharp cut-off); inconclusive = no clear call, values can overlap the other calls; inactive = mostly above about 0.92. This is one part of the list. Some compounds were tested as several samples or in several runs, with calls that do not always agree.
# Experiment: chemical genetic growth profiling, strain panel (AID 1159580);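 note: tested at 20 µM; growth read once vehicle control cultures reached saturation at 30 °C; 1 = growth at the plate median or of vehicle wells; lower values mean less growth of the strain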
# Settings: S. cerevisiae deletion strains, growth OD
smiles,measurement,setting,value
O=C1CCc2cc(OCCCCc3nnnn3C3CCCCC3)ccc2N1,normalized growth,"locus YAL013W, strain DEP1, stronger effect = lower value",1 (inactive)
same,normalized growth,"locus YAL021C, strain ccr4, stronger effect = lower value",0.996 (inactive)
same,normalized growth,"locus YAL026C, strain drs2, stronger effect = lower value",1.01 (inactive)
same,normalized growth,"locus YAL030W, strain snc1, stronger effect = lower value",0.985 (inactive)
same,normalized growth,"locus YAL040C, strain CLN3, stronger effect = lower value",1.01 (inactive)
same,normalized growth,"locus YBL061C, strain skt5, stronger effect = lower value",0.991 (inactive)
same,normalized growth,"locus YBR009C, strain hhf1, stronger effect = lower value",0.989 (inactive)
same,normalized growth,"locus YBR021W, strain FUR4, stronger effect = lower value",1.03 (inactive)
same,normalized growth,"locus YBR023C, strain chs3, stronger effect = lower value",1 (inactive)
same,normalized growth,"locus YBR171W, strain sec66, stronger effect = lower value",0.981 (inactive)
same,normalized growth,"locus YBR229C, strain ROT2, stronger effect = lower value",1 (inactive)
same,normalized growth,"locus YBR231C, strain swc5, stronger effect = lower value",0.99 (inactive)
same,normalized growth,"locus YBR279W, strain paf1, stronger effect = lower value",0.989 (inactive)
same,normalized growth,"locus YCL011C, strain gbp2, stronger effect = lower value",0.995 (inactive)
same,normalized growth,"locus YCL016C, strain dcc1, stronger effect = lower value",1 (inactive)
same,normalized growth,"locus YCL029C, strain bik1, stronger effect = lower value",0.988 (inactive)
same,normalized growth,"locus YCL061C, strain MRC1 (second series), stronger effect = lower value",0.0772 (active)
same,normalized growth,"locus YCL061C, strain MRC1, stronger effect = lower value",0.988 (inactive)
same,normalized growth,"locus YCL069W, strain vba3, stronger effect = lower value",0.982 (inactive)
same,normalized growth,"locus YCR088W, strain abp1, stronger effect = lower value",0.992 (inactive)
same,normalized growth,"locus YDL005C, strain med2, stronger effect = lower value",0.983 (inactive)
same,normalized growth,"locus YDL035C, strain GPR1, stronger effect = lower value",1.01 (inactive)
same,normalized growth,"locus YDL040C, strain nat1, stronger effect = lower value",0.988 (inactive)
same,normalized growth,"locus YDL074C, strain BRE1, stronger effect = lower value",1.03 (inactive)
same,normalized growth,"locus YDL101C, strain DUN1, stronger effect = lower value",1 (inactive)
same,normalized growth,"locus YDL134C, strain PPH21, stronger effect = lower value",1.01 (inactive)
same,normalized growth,"locus YDL185W, strain tfp1, stronger effect = lower value",0.993 (inactive)
same,normalized growth,"locus YDL192W, strain arf1, stronger effect = lower value",0.971 (inactive)
same,normalized growth,"locus YDR001C, strain nth1, stronger effect = lower value",0.998 (inactive)
same,normalized growth,"locus YDR069C, strain doa4, stronger effect = lower value",0.987 (inactive)
same,normalized growth,"locus YDR101C, strain arx1, stronger effect = lower value",0.977 (inactive)
same,normalized growth,"locus YDR137W, strain rgp1, stronger effect = lower value",0.894 (inactive)
same,normalized growth,"locus YDR150W, strain NUM1, stronger effect = lower value",1.01 (inactive)
same,normalized growth,"locus YDR159W, strain sac3, stronger effect = lower value",0.978 (inactive)
same,normalized growth,"locus YDR162C, strain NBP2, stronger effect = lower value",1.02 (inactive)
same,normalized growth,"locus YDR195W, strain ref2",0.958 (inactive)
same,normalized growth,"locus YDR297W, strain sur2, stronger effect = lower value",0.995 (inactive)
same,normalized growth,"locus YDR318W, strain mcm21, stronger effect = lower value",1 (inactive)
same,normalized growth,"locus YDR334W, strain swr1, stronger effect = lower value",0.999 (inactive)
same,normalized growth,"locus YDR335W, strain msn5, stronger effect = lower value",0.981 (inactive)
same,normalized growth,"locus YDR388W, stronger effect = lower value",0.99 (inactive)
same,normalized growth,"locus YDR392W, strain spt3, stronger effect = lower value",0.984 (inactive)
same,normalized growth,"locus YDR502C, strain sam2, stronger effect = lower value",1.02 (inactive)
same,normalized growth,"locus YEL003W, strain gim4, stronger effect = lower value",1 (inactive)
same,normalized growth,"locus YEL037C, strain rad23, stronger effect = lower value",0.999 (inactive)
same,normalized growth,"locus YEL061C, strain CIN8 (second series), stronger effect = lower value",0.998 (inactive)
same,normalized growth,"locus YEL061C, strain CIN8, stronger effect = lower value",1 (inactive)
same,normalized growth,"locus YER002W, strain NOP16, stronger effect = lower value",1.01 (inactive)
same,normalized growth,"locus YER015W, strain faa2, stronger effect = lower value",0.997 (inactive)
same,normalized growth,"locus YER016W, strain bim1, stronger effect = lower value",0.993 (inactive)
same,normalized growth,"locus YER110C, stronger effect = lower value",0.993 (inactive)
same,normalized growth,"locus YER111C, strain swi4, stronger effect = lower value",0.979 (inactive)
same,normalized growth,"locus YER155C, strain BEM2 (second series), stronger effect = lower value",0.965 (inactive)
same,normalized growth,"locus YER155C, strain BEM2, stronger effect = lower value",1.02 (inactive)
same,normalized growth,"locus YER167W, strain BCK2, stronger effect = lower value",1 (inactive)
same,normalized growth,"locus YFR010W, strain ubp6, stronger effect = lower value",0.991 (inactive)
same,normalized growth,"locus YGL078C, strain dbp3, stronger effect = lower value",1 (inactive)
same,normalized growth,"locus YGL086W, strain mad1, stronger effect = lower value",1 (inactive)
same,normalized growth,"locus YGL167C, strain pmr1, stronger effect = lower value",0.986 (inactive)
same,normalized growth,"locus YGL173C, strain kem1, stronger effect = lower value",0.986 (inactive)
same,normalized growth,"locus YGL227W, strain vid30, stronger effect = lower value",0.985 (inactive)
same,normalized growth,"locus YGL240W, strain doc1, stronger effect = lower value",0.959 (inactive)
same,normalized growth,"locus YGL248W, strain PDE1, stronger effect = lower value",1 (inactive)
same,normalized growth,"locus YGL253W, strain hxk2, stronger effect = lower value",1 (inactive)
same,normalized growth,"locus YGR078C, strain PAC10, stronger effect = lower value",1.02 (inactive)
same,normalized growth,"locus YGR135W, strain pre9, stronger effect = lower value",0.997 (inactive)
same,normalized growth,"locus YGR229C, strain SMI1, stronger effect = lower value",1.01 (inactive)
same,normalized growth,"locus YGR252W, strain gcn5, stronger effect = lower value",0.956 (inactive)
same,normalized growth,"locus YHR013C, strain ard1, stronger effect = lower value",0.99 (inactive)
same,normalized growth,"locus YHR027C, strain rpn1, stronger effect = lower value",0.998 (inactive)
same,normalized growth,"locus YHR030C, strain SLT2, stronger effect = lower value",1 (inactive) and 0.979 (inactive)
same,normalized growth,"locus YHR079C, strain IRE1 (second series), stronger effect = lower value",0.995 (inactive)
same,normalized growth,"locus YHR079C, strain IRE1, stronger effect = lower value",0.986 (inactive)
same,normalized growth,"locus YHR094C, strain hxt1, stronger effect = lower value",0.993 (inactive)
same,normalized growth,"locus YHR129C, strain ARP1, stronger effect = lower value",1 (inactive)
same,normalized growth,"locus YHR142W, strain chs7, stronger effect = lower value",1 (inactive)
same,normalized growth,"locus YHR200W, strain rpn10, stronger effect = lower value",0.995 (inactive)
same,normalized growth,"locus YIL066C, strain RNR3, stronger effect = lower value",1.01 (inactive)
same,normalized growth,"locus YIL073C, strain SPO22, stronger effect = lower value",0.989 (inactive)
same,normalized growth,"locus YIL125W, strain kgd1, stronger effect = lower value",1.01 (inactive)
same,normalized growth,"locus YIR030C, strain dcg1, stronger effect = lower value",0.998 (inactive)
same,normalized growth,"locus YJL092W, strain hpr5, stronger effect = lower value",0.996 (inactive)
same,normalized growth,"locus YJL095W, strain BCK1 (second series), stronger effect = lower value",0.984 (inactive)
same,normalized growth,"locus YJL095W, strain BCK1, stronger effect = lower value",1.01 (inactive) and 0.989 (inactive)
same,normalized growth,"locus YJL115W, strain asf1, stronger effect = lower value",0.999 (inactive)
same,normalized growth,"locus YJL129C, strain trk1, stronger effect = lower value",0.973 (inactive)
same,normalized growth,"locus YJL134W, strain LCB3, stronger effect = lower value",1 (inactive)
same,normalized growth,"locus YJL154C, strain vps35, stronger effect = lower value",0.993 (inactive)
same,normalized growth,"locus YJL164C, strain tpk1, stronger effect = lower value",1 (inactive)
same,normalized growth,"locus YJL166W, strain qcr8, stronger effect = lower value",0.979 (inactive)
same,normalized growth,"locus YJL168C, strain set2, stronger effect = lower value",0.992 (inactive)
same,normalized growth,"locus YJL187C, strain SWE1 (second series), stronger effect = lower value",1.01 (inactive)
same,normalized growth,"locus YJR043C, strain POL32, stronger effect = lower value",1.01 (inactive)
same,normalized growth,"locus YJR066W, strain TOR1, stronger effect = lower value",0.942 (inactive)
same,normalized growth,"locus YJR075W, strain HOC1, stronger effect = lower value",0.998 (inactive) and 0.252 (active)
